Assay outcomes from PubChem BioAssay.
14-3-3 Bad PPI: inhibitors of 14-3-3 zeta/Bad binding, primary screen, biochemical, TR-FRET, bovine 14-3-3 zeta; 14-3-3 protein zeta/delta (Bos taurus), P63103; TR-FRET 14-3-3zeta/Dy647-pBad peptide displacement, 1 h; inhibition, % at 21.7 µM; actives 0.71% (n = 220,000);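 active = inhibition above about 70%, limit read from the data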;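 note: 0% = full 14-3-3 plus peptide FRET controls and 100% = background without 14-3-3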
eIF4H FP inh: human eIF4H binding inhibitors, primary screen, translation initiation inhibitor project, biochemical, uHTS, fluorescence polarization; eIF4H fluorescence polarization binding assay; inhibition, % at 35 µM; actives 0.94% (n = 290,000);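 note: calls also rest on retests at 20 µM and on dose response follow-up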
MLLE-PAM2 inh: inhibitors of PABP1 MLLE–PAM2 peptide binding, primary screen, biochemical, fluorescence polarization, FITC-PAM2, GST-MLLE; inhibition, % at 20 µM; actives 0.36% (n = 360,000); AID 588489, 2011; in the data active = inhibition above about 35%, passing the limit was not always enough;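 note: plate controls were DMSO wells with GST-MLLE for no effect and wells lacking GST-MLLE protein for full effect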
eIF4E-4G inh: eIF4E–eIF4G protein interaction inhibitors, primary screen, biochemical, uHTS, TR-FRET, eIF4GI fragment; Eukaryotic translation initiation factor 4E (Mus musculus) + Eukaryotic translation …; actives 0.37% (n = 220,000); TR-FRET eIF4E-eIF4GI(517-606) binding, 2 h; inhibition, % at 21.7 µM;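 active = inhibition above about 30%, limit read from the data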;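 note: 0% = full FRET control wells and 100% = background wells lacking eIF4GI fragment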
Target sequence (P63073 whole entry, looked up, the tested form may be a part): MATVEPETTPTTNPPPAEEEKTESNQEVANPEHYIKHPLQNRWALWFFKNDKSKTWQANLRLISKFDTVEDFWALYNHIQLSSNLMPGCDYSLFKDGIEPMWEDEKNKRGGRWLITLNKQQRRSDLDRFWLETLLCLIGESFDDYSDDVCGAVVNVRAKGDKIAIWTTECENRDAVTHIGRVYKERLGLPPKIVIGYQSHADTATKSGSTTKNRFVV
Target sequence (Q04637 whole entry, looked up, the tested form may be a part): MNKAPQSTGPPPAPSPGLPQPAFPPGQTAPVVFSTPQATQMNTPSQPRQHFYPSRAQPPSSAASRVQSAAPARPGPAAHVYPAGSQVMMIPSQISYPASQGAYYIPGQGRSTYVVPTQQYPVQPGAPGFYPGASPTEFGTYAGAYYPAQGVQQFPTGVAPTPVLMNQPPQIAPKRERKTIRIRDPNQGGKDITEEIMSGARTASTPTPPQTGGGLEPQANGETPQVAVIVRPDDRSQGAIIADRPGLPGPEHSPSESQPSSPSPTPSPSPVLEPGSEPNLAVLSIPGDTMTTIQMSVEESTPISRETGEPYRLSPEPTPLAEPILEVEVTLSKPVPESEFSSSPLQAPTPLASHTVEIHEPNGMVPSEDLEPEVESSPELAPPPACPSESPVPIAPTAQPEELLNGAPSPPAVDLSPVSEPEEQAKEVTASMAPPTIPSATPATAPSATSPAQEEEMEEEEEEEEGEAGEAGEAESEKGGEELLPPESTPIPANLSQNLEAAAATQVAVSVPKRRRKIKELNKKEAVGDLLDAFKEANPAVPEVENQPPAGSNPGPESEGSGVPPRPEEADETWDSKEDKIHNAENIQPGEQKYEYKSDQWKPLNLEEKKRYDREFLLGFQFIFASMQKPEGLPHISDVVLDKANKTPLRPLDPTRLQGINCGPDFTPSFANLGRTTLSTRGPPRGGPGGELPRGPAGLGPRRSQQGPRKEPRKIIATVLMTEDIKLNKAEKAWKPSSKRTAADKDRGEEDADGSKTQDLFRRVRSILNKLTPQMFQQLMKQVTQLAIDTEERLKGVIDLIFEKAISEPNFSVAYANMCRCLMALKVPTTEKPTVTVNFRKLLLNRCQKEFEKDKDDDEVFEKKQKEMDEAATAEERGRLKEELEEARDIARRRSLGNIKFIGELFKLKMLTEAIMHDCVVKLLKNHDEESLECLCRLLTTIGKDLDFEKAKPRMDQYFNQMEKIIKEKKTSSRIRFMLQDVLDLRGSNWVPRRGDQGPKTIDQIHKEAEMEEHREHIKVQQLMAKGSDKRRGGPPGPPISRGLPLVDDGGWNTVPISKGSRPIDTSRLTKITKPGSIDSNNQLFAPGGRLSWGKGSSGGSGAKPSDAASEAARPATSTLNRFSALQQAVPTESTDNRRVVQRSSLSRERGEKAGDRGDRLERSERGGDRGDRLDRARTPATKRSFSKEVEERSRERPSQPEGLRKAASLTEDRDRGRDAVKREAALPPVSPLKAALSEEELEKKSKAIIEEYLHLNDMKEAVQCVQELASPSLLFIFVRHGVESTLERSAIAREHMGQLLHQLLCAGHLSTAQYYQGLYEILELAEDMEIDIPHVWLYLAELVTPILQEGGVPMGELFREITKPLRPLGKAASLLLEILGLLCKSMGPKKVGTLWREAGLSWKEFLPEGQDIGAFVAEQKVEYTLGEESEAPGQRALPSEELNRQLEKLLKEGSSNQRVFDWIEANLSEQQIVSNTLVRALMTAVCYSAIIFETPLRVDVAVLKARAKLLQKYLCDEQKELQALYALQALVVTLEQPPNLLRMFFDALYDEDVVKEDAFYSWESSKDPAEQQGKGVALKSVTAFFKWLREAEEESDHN
PABP FP inh: PABP poly(A) RNA binding inhibitors, primary screen, biochemical, fluorescence polarization, uHTS; Polyadenylate-binding protein 1 (Homo sapiens), P11940; calls only at 35 µM; actives 1% (n = 290,000); AID 2014, 2009;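 note: calls also rest on retests at 20 µM and on dose response follow-up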
* hit, by the source's call; i = inactive; ? = inconclusive; / = no result given; + = active, no number; ! = a repeat was not active; [ ] = another dose, or the depositor's remark. Compounds with a hit are over-represented: about 1.9% of the library has one in this group of screens. Unless noted, the rule behind the calls is not given here.

SMILES | 14-3-3 Bad PPI | eIF4H FP inh | MLLE-PAM2 inh | eIF4E-4G inh | PABP FP inh
CC(O)CNCCOc1ccccc1OCc1ccccc1 (centres undefined) | 45 | 0 | -7 | 5 | i
O=C(C=Cc1ccco1)c1ccc([N+](=O)[O-])cc1 | / | / | -2 | / | /
O=C1c2sccc2-c2cccc3cccc1c23 | / | / | 67* | / | /
O=C1C(Nc2cccc(O)c2)=C(N2CCCCC2)C(=O)c2ccccc21 | -4 | 6 | 49* | 6 | i
O=C1NC(c2ccco2)Nc2sc3c(c21)CCN(Cc1ccccc1)C3 (centres undefined) | 2 | 116* | -74 | -4 | +
O=C(NCc1ccccc1C(F)(F)F)c1cccc2c1C(=O)c1ccc(N3CCCCC3)cc1S2(=O)=O | / | / | -4 | / | /
O=C(NC(c1ccccc1)c1ccccc1)c1cccc(S(=O)(=O)NCc2ccccc2)c1 | 4 | -6 | -1 | 21 | i
COc1ccc(N=C2S/C(=C\c3ccc(OC(C)C(=O)O)c(OC)c3)C(=O)N2CCc2c[nH]c3ccccc23)cc1 (centres undefined) | 3 | ? | -7 | 9 | +
COc1ccc(CNC(=S)NC(C)CCc2ccccc2)cc1 (centres undefined) | -19 | -8 | -49 | -1 | i
CC[C@]1(C(=O)OC)[C@H]2C(=O)N(Cc3ccccc3)C(=O)[C@H]2[C@H]2CN=C(SCC(=O)c3ccccc3)N21 | / | / | 38* | / | /
Cc1cccc(OCCN2C(=O)C(=O)c3cccc(C)c32)c1 | -22 | 1.1* | -6 | 2 | i
C/C(Cl)=C\Cn1c(O)c(N=NC(N)=S)c2cc(Br)ccc21 | -23 | 13 | 44* | -4 | i
COc1ccc(Cc2c(-c3ccccc3)nc3c4ccccc4ccn23)c(C)c1 | / | / | -15 | / | /
O=c1c2c3c(sc2n(CCN2CCCC2)c(=O)n1Cc1ccco1)CCCCC3 | 6 | -6 | 1 | 3 | i
CC1(C)S/C(=N/N=C/c2ccco2)NC1=O | 9 | ? | -21 | -1 | +
NC(=O)CC1NC(=O)c2cc([N+](=O)[O-])cc(I)c2OCCC(C(N)=O)NC(=O)[C@@H]2CCCN2C1=O (some centres undefined) | -3 | + | / | 4 | i
O=C(O)/C=C/C(=O)N1CCN(S(=O)(=O)c2cc(C(F)(F)F)ccc2Cl)CC1 | 5 | 2.1* | -1 | 0 | +
Cn1cnnc1Sc1ccc(C(=O)OCC(=O)Nc2ccccc2)cc1[N+](=O)[O-] | -4 | -5 | -10 | -14 | i
CCOC(=O)CN1C(=O)N[C@@H](c2cccs2)C(C(=O)OC)=C1C | / | / | 4 | / | /
Cc1ccc(-n2[nH]c(C)c(C=Nc3ccc4[nH]c(=O)[nH]c4c3)c2=O)cc1C | 2 | 3 | 67* | -8 | i
CCOCc1cnc(C)nc1NCC(=O)c1c(C)[nH]c2ccc(OC)cc12 | 6 | + | -102 | -8 | +
O=C(NCc1ccccc1)c1cccc(COc2cc(Cl)ccc2Cl)c1 | -5 | -6 | 10 | 1 | i
CC(C)C[C@@H](CN(C)N=O)N(C[C@H](Cc1ccccc1)N(CCc1ccccc1)N=O)N=O | -2 | -6 | -8 | 0 | i
Cc1cc(C)cc(N2C(=O)CC(Sc3ncn[nH]3)C2=O)c1 (centres undefined) | 8 | -12 | 31 | 4 | i
CCCCN(CC(=O)NCCOC)C(=O)Cn1nnc2ccccc21 | 1 | -9 | 7 | 2 | i
SMILES | 14-3-3 Bad PPI | eIF4H FP inh | MLLE-PAM2 inh | eIF4E-4G inh | PABP FP inh
Cc1ccc(CNC(=O)Cn2ccc3cc(S(=O)(=O)N4CCCC4)ccc32)o1 | / | -7 | -3 | / | i
Cc1ccc(N=C2NC(=O)/C(=C/C=C/c3ccco3)S2)cc1 | 12 | 76* | -39 | 20 | +
Cc1nc(-c2ccccc2)sc1-c1ccnn1C | 0 | 4 | 3 | 2 | i
COc1ccc(CC(=O)N2CCN=C2SCc2ccc([N+](=O)[O-])cc2)cc1 | -6 | -10 | -4 | 1 | i
CN(C)CCC#CC(O)(c1ccccc1)c1ccccc1 | -26 | 6.6* | 4 | -5 | +
NS(=O)(=O)c1ccc(-c2ccc(C=O)o2)cc1 | -4 | -4 | -16 | 4 | i
Fc1cccc2sc(Nc3nc4ccccc4s3)nc12 | -14 | 11 | 10 | -1 | i
c1cc2c(cc1C1CCCCC1)c1c3n2CCN=C3CCC1 | 36 | -10 | -32 | 5 | i
Cc1cccc(OCC(=O)Nc2nccs2)c1C | / | 1 | -2 | / | i
O=C(N/N=C/c1ccc(O)c(O)c1)N/N=C/c1ccc(O)c(O)c1 | / | 56* | -8 | / | i
c1ccc2c(c1)CCCN2Cc1nnc2n1CCCCC2 | -16 | 61* | 78 | 4 | +
Nc1nc(-c2ccccc2)ns1 | / | / | -14 | / | /
CC(OC(=O)C1CCCCC1)C(=O)Nc1ccc(S(N)(=O)=O)cc1 (centres undefined) | / | / | -9 | / | /
O=C1NC(=S)N/C1=C/c1ccc2c(c1)OCO2 | / | 56 | -24 | / | +
Cc1ccc(-c2nn(-c3ccccc3)cc2C(=O)NCC2CCCO2)cc1 (centres undefined) | / | / | 2 | / | /
COc1ccc(N=Nc2ccc(N)nc2N)cc1 | -12 | -12 | 3 | 1 | i
COc1cc(CNc2ccccc2SC)ccc1O | 77* | -3 | 20 | -8 | i
O=P(c1ccccc1)(c1ccccc1)c1cc(S(=O)(=O)O)ccc1O | / | 78* | -9 | / | +
Cc1ncc([N+](=O)[O-])n1CCO | -2 | 5.6* | 7 | -1 | i
Cc1nc(-c2ccccc2)sc1-c1ccn[nH]1 | 16 | ? | -3 | 5 | +
NC(=O)c1c(NC(=O)CSc2nnc(-c3ccco3)n2-c2ccccc2)sc2c1CCC2 | 6 | 87* | -9 | 31*[fluorescence artefact?] | +
Cc1ccc(/C=c2\sc3nc(-c4cccs4)nn3c2=O)o1 | -23 | 79* | -12 | 0 | +
Cc1ccc(C(=O)Nc2ccc(N3CCOCC3)nc2N2CCOCC2)cc1 | -11 | 3 | 1 | 2 | i
CN1Cc2c(N)cccc2C(c2ccccc2)C1 (centres undefined) | 3 | ? | 80*! | 2 | i
CCOCCCNC(=O)CN1CCN(c2ccc(F)cc2)CC1 | 74* | 1 | 0 | 0 | i
Cc1cc(C)c2c(N)c(C(=O)c3ccc(Cl)cc3)sc2n1 | 15 | -7 | -93 | 3 | i
Cc1ccc2cc(C)c(SCC(=O)Nc3cc(C)on3)nc2c1 | / | 4 | -14 | / | i
C[C@H](CO)N1C[C@H](C)[C@@H](CN(C)C(=O)CC2CC2)Oc2cc(Br)ccc2S1(=O)=O | / | / | 0 | / | /
